According to PubChem BioAssay AID1159580 (chemical genetic matrix, 2015):
Values joined by “and” are separate entries in the source; they are usually repeats but may differ in a detail not shown here. Equal entries are not always repeated. Screen size: about 5,500 compounds; about 2,000 (36%) were called active. Another 18% or so got no clear call; they are omitted. No stated cut-off is given here; in the data, active means normalized growth mostly below about 0.91 (no sharp cut-off); inconclusive means no clear call, values can overlap the other calls; inactive means mostly above about 0.92. Some of the results follow.

Test: chemical genetic growth profiling, strain panel (AID 1159580);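 further: tested at 20 µM; growth read once vehicle control cultures reached saturation at 30 °C; 1 = growth at the plate median or of vehicle wells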
Conditions: S. cerevisiae deletion strains, growth OD

Measured: normalized growth

CC1(C)NC(=O)N(c2ccc([N+](=O)[O-])c(C(F)(F)F)c2)C1=O
inactive: locus YAL013W, strain DEP1, stronger effect = lower value 1.01 and 0.99 | locus YAL021C, strain ccr4, stronger effect = lower value 1.02 | locus YAL026C, strain drs2, stronger effect = lower value 0.983 | locus YAL030W, strain snc1, stronger effect = lower value 0.99 | locus YAL040C, strain CLN3, stronger effect = lower value 1.05 | locus YBL061C, strain skt5, stronger effect = lower value 0.98 | locus YBR009C, strain hhf1, stronger effect = lower value 0.982 | locus YBR021W, strain FUR4, stronger effect = lower value 1.02 | locus YBR023C, strain chs3, stronger effect = lower value 0.987 | locus YBR171W, strain sec66, stronger effect = lower value 0.98 | locus YBR229C, strain ROT2, stronger effect = lower value 1.01 | locus YBR231C, strain swc5, stronger effect = lower value 0.989 | locus YBR279W, strain paf1, stronger effect = lower value 0.994 | locus YCL011C, strain gbp2, stronger effect = lower value 0.985 | locus YCL016C, strain dcc1, stronger effect = lower value 0.986 | locus YCL029C, strain bik1, stronger effect = lower value 0.967 | locus YCL061C, strain MRC1 (second series), stronger effect = lower value 1 | locus YCL061C, strain MRC1, stronger effect = lower value 0.976 | locus YCL069W, strain vba3, stronger effect = lower value 0.98 | locus YCR088W, strain abp1, stronger effect = lower value 0.982 | locus YDL005C, strain med2, stronger effect = lower value 0.993 | locus YDL035C, strain GPR1, stronger effect = lower value 1 | locus YDL040C, strain nat1, stronger effect = lower value 0.984 | locus YDL074C, strain BRE1, stronger effect = lower value 1.02 | locus YDL101C, strain DUN1, stronger effect = lower value 1.01 | locus YDL134C, strain PPH21, stronger effect = lower value 1.02 | locus YDL185W, strain tfp1, stronger effect = lower value 0.977 | locus YDL192W, strain arf1, stronger effect = lower value 0.983 | locus YDR001C, strain nth1, stronger effect = lower value 0.985 | locus YDR069C, strain doa4, stronger effect = lower value 0.99 | locus YDR101C, strain arx1, stronger effect = lower value 0.982 | locus YDR137W, strain rgp1, stronger effect = lower value 0.894 | locus YDR150W, strain NUM1, stronger effect = lower value 1.03 | locus YDR159W, strain sac3, stronger effect = lower value 0.985 | locus YDR162C, strain NBP2, stronger effect = lower value 1 | locus YDR195W, strain ref2 0.975 | locus YDR297W, strain sur2, stronger effect = lower value 0.99 | locus YDR318W, strain mcm21, stronger effect = lower value 0.994 | locus YDR334W, strain swr1, stronger effect = lower value 0.989 | locus YDR335W, strain msn5, stronger effect = lower value 0.994 | locus YDR363W, strain ESC2, stronger effect = lower value 0.975 | locus YDR388W, stronger effect = lower value 0.983 | locus YDR392W, strain spt3, stronger effect = lower value 0.998 | locus YDR502C, strain sam2, stronger effect = lower value 0.984 | locus YEL003W, strain gim4, stronger effect = lower value 0.985 | locus YEL037C, strain rad23, stronger effect = lower value 0.988 | locus YEL061C, strain CIN8 (second series), stronger effect = lower value 0.989 | locus YEL061C, strain CIN8, stronger effect = lower value 0.999 | locus YER002W, strain NOP16, stronger effect = lower value 0.996 | locus YER015W, strain faa2, stronger effect = lower value 0.971 | locus YER016W, strain bim1, stronger effect = lower value 0.983 | locus YER110C, stronger effect = lower value 0.971 | locus YER111C, strain swi4, stronger effect = lower value 0.985 | locus YER155C, strain BEM2 (second series), stronger effect = lower value 0.987 | locus YER155C, strain BEM2, stronger effect = lower value 0.996 | locus YER167W, strain BCK2, stronger effect = lower value 1.01 | locus YFR010W, strain ubp6, stronger effect = lower value 0.985 | locus YGL078C, strain dbp3, stronger effect = lower value 0.986 | locus YGL086W, strain mad1, stronger effect = lower value 0.992 | locus YGL167C, strain pmr1, stronger effect = lower value 0.983 | locus YGL173C, strain kem1, stronger effect = lower value 0.976 | locus YGL227W, strain vid30, stronger effect = lower value 0.973 | locus YGL240W, strain doc1, stronger effect = lower value 0.98 | locus YGL248W, strain PDE1, stronger effect = lower value 1.01 | locus YGL253W, strain hxk2, stronger effect = lower value 0.985 | locus YGR078C, strain PAC10, stronger effect = lower value 1.01 and 0.981 | locus YGR135W, strain pre9, stronger effect = lower value 0.98 | locus YGR229C, strain SMI1, stronger effect = lower value 1.02 | locus YGR252W, strain gcn5, stronger effect = lower value 0.978 | locus YHR013C, strain ard1, stronger effect = lower value 0.97 | locus YHR027C, strain rpn1, stronger effect = lower value 0.984 | locus YHR030C, strain SLT2, stronger effect = lower value 1.01 and 0.984 | locus YHR079C, strain IRE1 (second series), stronger effect = lower value 0.988 | locus YHR079C, strain IRE1, stronger effect = lower value 1 | locus YHR094C, strain hxt1, stronger effect = lower value 0.986 | locus YHR129C, strain ARP1, stronger effect = lower value 1.01 | locus YHR142W, strain chs7, stronger effect = lower value 0.986 | locus YHR200W, strain rpn10, stronger effect = lower value 0.987 | locus YIL066C, strain RNR3, stronger effect = lower value 1.02 | locus YIL073C, strain SPO22, stronger effect = lower value 1 | locus YIL125W, strain kgd1, stronger effect = lower value 0.986 | locus YIR030C, strain dcg1, stronger effect = lower value 0.983 | locus YJL092W, strain hpr5, stronger effect = lower value 0.978 | locus YJL095W, strain BCK1 (second series), stronger effect = lower value 0.982 | locus YJL095W, strain BCK1, stronger effect = lower value 0.991 and 1 | locus YJL115W, strain asf1, stronger effect = lower value 0.992 | locus YJL129C, strain trk1, stronger effect = lower value 0.991 | locus YJL134W, strain LCB3, stronger effect = lower value 1.01 | locus YJL154C, strain vps35, stronger effect = lower value 0.988 | locus YJL164C, strain tpk1, stronger effect = lower value 0.985 | locus YJL166W, strain qcr8, stronger effect = lower value 0.986 | locus YJL168C, strain set2, stronger effect = lower value 0.987 | locus YJL187C, strain SWE1 (second series), stronger effect = lower value 1.01 | locus YJL187C, strain SWE1, stronger effect = lower value 0.981 | locus YJR043C, strain POL32, stronger effect = lower value 1 | locus YJR066W, strain TOR1, stronger effect = lower value 0.956
